# Test results from PubChem BioAssay (EPA / NIEHS).
# Records with an inconclusive call do not appear. A structure can be active in one record and inactive in another. Calls of active or inactive are those of the source. Rule for the calls, unless noted: active = hit-call score of the fitted dose curve at least 0.9, where 1 is the maximum; inconclusive = response in the unintended direction; inactive = score below 0.9.
# Key:
# [1] = molecular target: bovine Estrogen Receptor (ER), ESR1 (gene 407238) (UniProt P49884); assay: NVS_NR_bER: NovaScreen (NVS) Nuclear Receptor Binding Assay for bovine Estrogen Receptor (ER) (AID 2283345);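 note: actives lower the bound radioligand count which means they displace the ER ligand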
# Sequence of bovine Estrogen Receptor (ER), ESR1 (gene 407238) (P49884 whole entry, looked up): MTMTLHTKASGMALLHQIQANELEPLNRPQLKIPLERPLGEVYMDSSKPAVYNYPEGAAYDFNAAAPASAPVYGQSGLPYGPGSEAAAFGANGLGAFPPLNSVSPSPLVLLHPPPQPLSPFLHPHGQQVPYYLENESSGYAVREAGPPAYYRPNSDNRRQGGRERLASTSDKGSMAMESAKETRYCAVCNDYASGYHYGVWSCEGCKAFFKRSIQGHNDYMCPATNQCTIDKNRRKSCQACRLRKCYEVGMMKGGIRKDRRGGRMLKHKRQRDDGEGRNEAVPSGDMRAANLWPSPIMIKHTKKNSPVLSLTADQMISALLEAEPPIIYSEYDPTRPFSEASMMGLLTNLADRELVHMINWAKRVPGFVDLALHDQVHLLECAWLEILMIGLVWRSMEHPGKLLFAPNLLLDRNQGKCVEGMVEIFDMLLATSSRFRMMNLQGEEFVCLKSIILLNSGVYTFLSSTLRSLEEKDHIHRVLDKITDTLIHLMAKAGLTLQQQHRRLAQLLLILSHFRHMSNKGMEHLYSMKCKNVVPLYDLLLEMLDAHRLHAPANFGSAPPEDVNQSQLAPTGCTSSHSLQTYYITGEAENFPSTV
# Outline: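 Scintillation counting of displaced radioligand gave the readout; bovine uterine membrane extract supplied the receptor. Measured 18 h post-dose, normalized to DMSO baseline. Single 25 uM duplicate screen preceded concentration-response follow-up.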
# [2] = molecular target: Estrogen receptor (Homo sapiens) (UniProt P03372); assay: NVS_NR_hER: NovaScreen (NVS) Nuclear Receptor Binding Assay for human Estrogen Receptor (ER) (AID 2283348)
# Sequence of Estrogen receptor (Homo sapiens) (P03372 whole entry, looked up): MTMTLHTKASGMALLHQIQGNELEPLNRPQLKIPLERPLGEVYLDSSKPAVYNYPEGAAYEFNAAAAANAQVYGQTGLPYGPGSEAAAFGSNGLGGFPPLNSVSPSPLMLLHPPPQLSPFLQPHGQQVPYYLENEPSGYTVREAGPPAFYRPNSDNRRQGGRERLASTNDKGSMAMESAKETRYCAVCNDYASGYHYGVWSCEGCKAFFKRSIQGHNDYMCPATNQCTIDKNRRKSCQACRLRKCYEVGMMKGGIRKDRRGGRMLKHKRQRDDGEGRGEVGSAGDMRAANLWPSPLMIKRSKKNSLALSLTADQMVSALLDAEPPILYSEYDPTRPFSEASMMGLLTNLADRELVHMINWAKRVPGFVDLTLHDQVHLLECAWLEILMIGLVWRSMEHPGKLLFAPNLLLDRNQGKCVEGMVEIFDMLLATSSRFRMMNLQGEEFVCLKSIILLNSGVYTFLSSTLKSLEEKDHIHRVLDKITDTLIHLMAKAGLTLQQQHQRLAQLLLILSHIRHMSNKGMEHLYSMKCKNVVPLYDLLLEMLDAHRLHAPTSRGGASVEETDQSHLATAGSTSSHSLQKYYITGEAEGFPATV
# Outline: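 Radioligand competitive displacement binding to estrogen receptor from MCF7 extract, cell-free; 18 h after dosing, scintillation read-out. Primary screen in duplicate at 25 uM; actives followed up in concentration series; loss of signal vs DMSO.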
# [3] = CCTE_Shafer_MEA_acute_spike_number: CCTE's Neural Acute Assay for Total Number of Spikes, Shafer Lab (AID 2284008; active = hit-call score of the fitted dose curve at least 0.9, where 1 is the maximum; inactive = score below 0.9;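 note: curve fitted for decrease in spike count so AC50 reflects inhibitors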)
# Outline: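 Using an adaptive detector set to 8x rms noise, spikes were counted in 40-min windows before and after compound addition (0.03-40 uM) to rat cortical networks at 37 C; the well-level change from baseline was analysed relative to DMSO.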
# [4] = CCTE_Shafer_MEA_acute_firing_rate_mean: CCTE's Neural Acute Assay for Mean Firing Rate, Shafer Lab (AID 2284009; active = hit-call score of the fitted dose curve at least 0.9, where 1 is the maximum; inactive = score below 0.9;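 note: analyzed for loss of signal so actives lower firing rate relative to DMSO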)
# Outline: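 Rat primary cortical neurons on 48-well MEA plates, dosed at 0.03-40 uM on DIV 13 or 15; 40 min spontaneous activity recorded at 37 C before and after compound. Spike rate per electrode averaged per well, expressed as percent change from baseline.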
# [5] = CCTE_Shafer_MEA_acute_burst_number: CCTE's Neural Acute Assay for Single-Electrode Bursts, Shafer Lab (AID 2284013; active = hit-call score of the fitted dose curve at least 0.9, where 1 is the maximum; inactive = score below 0.9)
# Outline: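 Primary rat cortical neurons on 16-electrode MEA wells, treated on DIV 13 or 15 with compound at 0.03-40 uM. Single-electrode burst count from 40-min recordings at 37 C before and after exposure; percent change from baseline per well, DMSO negative control.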
# [6] = CCTE_Shafer_MEA_acute_burst_duration_mean: CCTE's Neural Acute Assay for Mean Burst Duration, Shafer Lab (AID 2284014; active = hit-call score of the fitted dose curve at least 0.9, where 1 is the maximum; inactive = score below 0.9;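 note: hits are decreases in mean burst duration relative to DMSO controls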)
# Outline: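 Rat primary cortical neurons on 48-well MEA, treated at DIV 13 or 15 with 0.03-40 uM in at least 3 wells. Value is percent change in mean burst duration, comparing 40 min recordings at 37 C before and during exposure.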
# [7] = CCTE_Shafer_MEA_acute_per_burst_spike_number_mean: CCTE's Neural Acute Assay for Average Number of Spikes Per Burst, Shafer Lab (AID 2284015; active = hit-call score of the fitted dose curve at least 0.9, where 1 is the maximum; inactive = score below 0.9;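 note: hits are decreases in mean spikes per burst versus baseline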)
# Outline: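 Read-out: percent change in mean spikes per burst, each well's post-exposure 40-min recording versus its own 40-min baseline. Rat cortical cultures, DIV 13 or 15, compounds 0.03-40 uM; DMSO is negative control, loss-of-signal fitting.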
# [8] = CCTE_Shafer_MEA_acute_per_network_burst_spike_number_mean: CCTE's Neural Acute Assay for Average Number of Spikes in a Network Burst, Shafer Lab (AID 2284019; active = hit-call score of the fitted dose curve at least 0.9, where 1 is the maximum; inactive = score below 0.9;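 for AC50: curve fitted for loss of signal so actives reduce spikes per network burst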)
# Outline: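 Rat primary cortical neurons on 48-well MEA at DIV 13 or 15, 37 C; compounds 0.03-40 uM, at least three wells each. 40-min baseline then 40-min exposure recording; percent change in mean spikes per network burst.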
# [9] = CCTE_Shafer_MEA_acute_per_network_burst_spike_number_std: CCTE's Neural Acute Assay for Standard Deviation of Number of Spikes in a Network Burst, Shafer Lab (AID 2284020; active = hit-call score of the fitted dose curve at least 0.9, where 1 is the maximum; inactive = score below 0.9;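 note: fitted for decrease in spike-number SD versus DMSO so actives lower it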)
# Outline: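 Rat primary cortical neurons on 48-well MEA (16 electrodes/well), treated DIV 13 or 15 at 0.03-40 uM, ≥3 wells per compound. 40 min recordings at 37 C before and after dosing; value is percent change in network-burst spike-number SD, negative direction vs DMSO.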
# [10] = CCTE_Shafer_MEA_acute_network_burst_percentage: CCTE's Neural Acute Assay for Percentage of Network Bursts, Shafer Lab (AID 2284022; active = hit-call score of the fitted dose curve at least 0.9, where 1 is the maximum; inactive = score below 0.9;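 note: curves fitted for loss so actives lower network burst percentage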)
# Outline: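 On DIV 13 or 15, at least three wells of rat cortical neurons per compound are dosed at 0.03-40 uM. Spontaneous firing is detected at 8x rms noise for 40 min before and after dosing at 37 C. The percent change in network-burst spike share is reported.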
# [11] = CCTE_Deisenroth_5AR_NBTE_donor: CCTE's 5alpha-reductase NanoBRET Target Engagement Assay […], Deisenroth Lab (AID 2284319; active = hit-call score of the fitted dose curve at least 0.9, where 1 is the maximum; inactive = score below 0.9); conditions: actives raise or lower the signal
# Outline: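 SRD5A2-NanoLuc, HEK293T, 20 h expression. Chemical 10 nM - 29.9 uM, 8 conc, duplicate; 3 h preincubation + 2 h testosterone tracer. Nano-Glo substrate plus extracellular NanoLuc inhibitor; donor lum 460 nm. DMSO baseline, bidirectional fit.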
# SRD5A2 (gene 6716) = assay: CCTE_Deisenroth_5AR_NBTE_ratio: CCTE's 5alpha-reductase NanoBRET Target Engagement Assay - Ratio, Deisenroth Lab (AID 2284322; active = hit-call score of the fitted dose curve at least 0.9, where 1 is the maximum; inactive = score below 0.9); conditions: actives raise or lower the signal
# Outline: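 Reverse-transfect HEK293T with pNLF1-C-SRD5A2, express 20 h. Pre-incubate cells with chemical 3 h (8-point series, 10 nM - 29.9 uM, duplicate). Add testosterone tracer, 2 h more. Add substrate/inhibitor, read donor and acceptor emission.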
# [12] = molecular target: Androgen Receptor/SRC-1 Co-activator, AR (gene 367) (UniProt P10275); assay: OT_AR_ARSRC1_0960: Odyssey Thera (OT) 16-hour HEK293T Protein-Complementation Assay for Androgen Receptor/SRC-1 Co-activator (AID 2283353);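 note: actives raise the signal above DMSO so potency reflects increased AR and SRC-1 complex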
# Sequence of Androgen Receptor/SRC-1 Co-activator, AR (gene 367) (P10275 whole entry, looked up, the tested form may be a part): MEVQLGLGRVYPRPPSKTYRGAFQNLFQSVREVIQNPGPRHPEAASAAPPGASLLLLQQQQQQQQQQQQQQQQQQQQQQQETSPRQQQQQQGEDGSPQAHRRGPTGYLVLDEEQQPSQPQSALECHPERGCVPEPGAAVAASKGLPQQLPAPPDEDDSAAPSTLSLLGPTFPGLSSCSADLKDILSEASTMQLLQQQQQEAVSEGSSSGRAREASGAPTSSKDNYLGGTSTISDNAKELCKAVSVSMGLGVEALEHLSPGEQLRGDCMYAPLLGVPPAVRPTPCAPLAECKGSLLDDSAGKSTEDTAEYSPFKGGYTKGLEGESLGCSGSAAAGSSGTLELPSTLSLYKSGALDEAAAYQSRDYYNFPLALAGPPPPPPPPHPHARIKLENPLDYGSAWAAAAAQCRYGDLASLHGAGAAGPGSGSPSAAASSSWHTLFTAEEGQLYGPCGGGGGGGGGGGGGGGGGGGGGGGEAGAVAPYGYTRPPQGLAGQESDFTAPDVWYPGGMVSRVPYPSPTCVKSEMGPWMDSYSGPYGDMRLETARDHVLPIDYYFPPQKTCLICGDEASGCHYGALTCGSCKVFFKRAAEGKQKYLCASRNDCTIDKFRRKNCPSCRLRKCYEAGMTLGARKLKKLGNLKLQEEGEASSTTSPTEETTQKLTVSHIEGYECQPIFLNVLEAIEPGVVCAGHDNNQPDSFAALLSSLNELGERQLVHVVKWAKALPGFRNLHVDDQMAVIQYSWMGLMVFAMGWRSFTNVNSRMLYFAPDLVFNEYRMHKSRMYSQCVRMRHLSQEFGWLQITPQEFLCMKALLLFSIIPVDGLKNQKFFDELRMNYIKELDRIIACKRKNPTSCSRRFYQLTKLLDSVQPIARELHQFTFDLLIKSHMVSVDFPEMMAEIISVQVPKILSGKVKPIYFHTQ
# Outline: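 Interaction of AR with SRC-1 was followed by YFP fragment complementation in HEK293T cells after 16 h of dosing. Gain of nuclear-over-cytoplasmic 488 nm fluorescence against DMSO controls defined activity.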
# [13] = molecular target: Androgen Receptor/SRC-1 Co-activator, AR (gene 367) (UniProt P10275); assay: OT_AR_ARSRC1_0480: Odyssey Thera (OT) 8-hour HEK293T Protein-Complementation Assay for Androgen Receptor/SRC-1 Co-activator (AID 2283354);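 note: hits raise the complementation signal above DMSO so AC50 marks enhancers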
# Outline: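 HEK293T cells stably expressing AR and SRC-1 fused to Venus YFP fragments, imaged 8 h after dosing. Complementation fluorescence scored as nuclear/cytoplasmic ratio at 488 nm in at least 400 cells per image; gain fitted versus DMSO.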
# [14] = molecular target: Agonist Androgen Response Element (ARE), AR (gene 367) (UniProt P10275); assay: OT_AR_ARELUC_AG_1440: Odyssey Thera (OT) 24-hour CHO-K1 Luciferase Assay for Agonist Androgen Response Element (ARE) (AID 2283379)
# Sequence of Agonist Androgen Response Element (ARE), AR (gene 367) (P10275 whole entry, looked up): as the sequence (P10275 whole entry, looked up, the tested form may be a part) above
# Outline: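 CHO-K1 cells carrying an ARE-driven luciferase reporter were exposed to compounds for 24 h. Luminescence was then read after adding a D-luciferin/ATP mix, and activity was scored as a gain in signal over DMSO vehicle.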
# AR (gene 367) = AR (gene 367) (UniProt P10275); assay: ACEA_AR_antagonist_80hr: ACEA Biosciences xCELLigence Real-Time Cell Analysis on Androgen Receptor Antagonism for Proliferation (AID 2283787);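 note: 22Rv1 human prostate cancer cells with growth followed by electrical impedance; hits lower the impedance growth signal relative to DMSO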
# Sequence of AR (gene 367) (P10275 whole entry, looked up): as the sequence (P10275 whole entry, looked up, the tested form may be a part) above
# Outline: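 22Rv1 cells in assay medium, growth tracked by electrical impedance; compounds eight-point 1:4 dilutions from 100 uM final, duplicate plates. Endpoint at 80 h; loss of signal versus DMSO.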
# [15] = molecular target: Ratio of Nucleoli Translocation and Cytoplasm, AR (gene 367) (UniProt P10275); assay: UPITT_HCI_U2OS_AR_TIF2_Nucleoli_Cytoplasm_Ratio_Antagonist: University of Pittsburgh U2OS Androgen Receptor-Transcriptional Intermediary Factor 2 (AR-TIF2) Antagonism High Content Imaging Assay for Ratio of Nucleoli Translocation and Cytoplasm (AID 2283999);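 note: antagonists lower the DHT-driven ratio of nucleolar to cytoplasmic red signal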
# Sequence of Ratio of Nucleoli Translocation and Cytoplasm, AR (gene 367) (P10275 whole entry, looked up): as the sequence (P10275 whole entry, looked up, the tested form may be a part) above
# Outline: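 High-content imaging quantifies the red nucleolar:cytoplasmic fluorescence ratio in U2OS cells with AR-RFP and TIF2-GFP. Final concentrations are 20 uM (screen) or 0.195–50 uM (dose response), analysed against DHT as baseline.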
# [16] = molecular target: human Matrix Metalloproteinase-9 (MMP9), MMP9 (gene 4318) (UniProt P14780); assay: NVS_ENZ_hMMP9: NovaScreen (NVS) Enzymatic Assay for human Matrix Metalloproteinase-9 (MMP9) (AID 2283190);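 note: cell-free recombinant MMP9 protease activity read by fluorescent substrate signal; active means inhibition seen as loss of fluorescence signal versus DMSO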
# Sequence of human Matrix Metalloproteinase-9 (MMP9), MMP9 (gene 4318) (P14780 whole entry, looked up): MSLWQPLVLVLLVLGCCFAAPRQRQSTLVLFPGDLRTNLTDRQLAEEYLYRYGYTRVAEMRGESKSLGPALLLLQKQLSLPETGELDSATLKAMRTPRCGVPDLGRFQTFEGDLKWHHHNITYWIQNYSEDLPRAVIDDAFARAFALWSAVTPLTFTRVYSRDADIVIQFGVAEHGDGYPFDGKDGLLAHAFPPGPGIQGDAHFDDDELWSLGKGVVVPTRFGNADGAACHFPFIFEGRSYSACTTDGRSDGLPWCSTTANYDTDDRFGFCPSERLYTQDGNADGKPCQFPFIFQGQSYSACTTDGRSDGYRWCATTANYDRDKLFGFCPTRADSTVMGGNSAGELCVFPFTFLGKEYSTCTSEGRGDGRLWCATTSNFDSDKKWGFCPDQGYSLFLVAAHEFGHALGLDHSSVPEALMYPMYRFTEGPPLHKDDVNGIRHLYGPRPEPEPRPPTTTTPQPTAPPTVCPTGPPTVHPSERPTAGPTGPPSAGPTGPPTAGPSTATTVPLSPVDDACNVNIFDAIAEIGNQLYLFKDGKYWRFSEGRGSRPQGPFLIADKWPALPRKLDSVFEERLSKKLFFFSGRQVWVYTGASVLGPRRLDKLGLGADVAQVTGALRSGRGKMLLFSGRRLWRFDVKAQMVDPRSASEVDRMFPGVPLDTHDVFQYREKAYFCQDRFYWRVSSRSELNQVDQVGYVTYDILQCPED
# Outline: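 Inhibition was scored as loss of fluorescence signal against DMSO controls. The recombinant protease was exposed to chemicals for 1 hour before reading; initial testing used 25 uM in duplicate.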
# [17] = molecular target: human Dopamine Transporter (DAT), SLC6A3 (gene 6531) (UniProt Q01959); assay: NVS_TR_hDAT: NovaScreen (NVS) Transporter Assay for human Dopamine Transporter (DAT) (AID 2283374);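 note: activity means loss of bound radioligand signal relative to DMSO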
# Sequence of human Dopamine Transporter (DAT), SLC6A3 (gene 6531) (Q01959 whole entry, looked up): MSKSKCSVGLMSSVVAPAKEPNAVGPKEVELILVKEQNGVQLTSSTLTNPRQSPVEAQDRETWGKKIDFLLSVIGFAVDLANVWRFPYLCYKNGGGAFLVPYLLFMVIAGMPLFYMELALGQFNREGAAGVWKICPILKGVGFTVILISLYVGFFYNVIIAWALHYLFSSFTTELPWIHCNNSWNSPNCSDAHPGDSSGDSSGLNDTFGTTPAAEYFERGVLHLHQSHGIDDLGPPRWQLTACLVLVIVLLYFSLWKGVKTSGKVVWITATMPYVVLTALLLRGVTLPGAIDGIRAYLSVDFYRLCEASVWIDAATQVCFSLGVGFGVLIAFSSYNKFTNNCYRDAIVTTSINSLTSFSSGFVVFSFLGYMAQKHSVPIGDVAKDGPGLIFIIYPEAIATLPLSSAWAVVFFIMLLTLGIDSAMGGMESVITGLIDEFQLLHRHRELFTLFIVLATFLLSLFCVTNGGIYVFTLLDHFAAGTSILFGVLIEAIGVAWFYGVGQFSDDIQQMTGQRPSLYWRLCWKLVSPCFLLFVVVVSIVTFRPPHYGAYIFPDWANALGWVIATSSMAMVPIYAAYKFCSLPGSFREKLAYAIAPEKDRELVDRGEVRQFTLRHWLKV
# Outline: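 Cell-free radioligand displacement binding at human DAT, 1 h after dosing, with filtration and scintillation counting. Primary screen in duplicate at 25 uM, actives then in concentration series. Loss of bound signal versus DMSO scored.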
# [18] = molecular target: human Phosphoinositide 3-kinase alpha (PI3Ka), PIK3CA (gene 5290) (UniProt P42336); assay: NVS_ENZ_hPI3Ka: NovaScreen (NVS) Enzymatic Assay for human Phosphoinositide 3-kinase alpha (PI3Ka) (AID 2283196)
# Sequence of human Phosphoinositide 3-kinase alpha (PI3Ka), PIK3CA (gene 5290) (P42336 whole entry, looked up): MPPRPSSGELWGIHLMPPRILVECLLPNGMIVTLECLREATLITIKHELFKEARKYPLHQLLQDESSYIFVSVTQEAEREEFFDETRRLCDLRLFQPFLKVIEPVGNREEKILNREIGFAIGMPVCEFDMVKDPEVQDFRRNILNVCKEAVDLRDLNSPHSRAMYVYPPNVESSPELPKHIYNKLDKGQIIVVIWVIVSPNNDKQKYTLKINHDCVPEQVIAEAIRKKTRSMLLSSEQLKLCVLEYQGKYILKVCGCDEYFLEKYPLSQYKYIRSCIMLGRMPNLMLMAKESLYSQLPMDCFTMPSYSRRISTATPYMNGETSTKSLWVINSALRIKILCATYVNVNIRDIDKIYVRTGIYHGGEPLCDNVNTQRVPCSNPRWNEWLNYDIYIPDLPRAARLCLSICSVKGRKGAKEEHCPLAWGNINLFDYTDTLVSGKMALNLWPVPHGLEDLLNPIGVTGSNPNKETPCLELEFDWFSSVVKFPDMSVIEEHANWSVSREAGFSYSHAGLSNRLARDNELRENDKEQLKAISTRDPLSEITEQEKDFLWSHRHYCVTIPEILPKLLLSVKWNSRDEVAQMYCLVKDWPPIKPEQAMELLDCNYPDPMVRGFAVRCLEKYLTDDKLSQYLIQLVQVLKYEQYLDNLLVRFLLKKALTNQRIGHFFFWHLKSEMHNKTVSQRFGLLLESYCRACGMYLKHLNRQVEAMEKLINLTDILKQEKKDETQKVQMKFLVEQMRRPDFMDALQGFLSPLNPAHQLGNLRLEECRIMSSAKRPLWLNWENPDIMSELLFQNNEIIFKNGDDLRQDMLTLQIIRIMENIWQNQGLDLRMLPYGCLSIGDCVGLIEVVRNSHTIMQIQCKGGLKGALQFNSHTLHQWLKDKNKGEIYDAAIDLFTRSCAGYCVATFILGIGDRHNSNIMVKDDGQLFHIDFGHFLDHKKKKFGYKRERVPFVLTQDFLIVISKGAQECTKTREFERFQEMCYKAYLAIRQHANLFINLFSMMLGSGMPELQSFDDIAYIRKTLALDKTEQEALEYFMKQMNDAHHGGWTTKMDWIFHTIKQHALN
# Outline: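 Chemicals were first screened at 25 uM in duplicate, then hits were run as concentration series up to 50 uM. Enzyme activity was measured by fluorescence after mobility-shift separation, with loss of signal relative to DMSO taken as activity.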
compound,measurement,setting,value
Oc1ccc(C2(c3ccc(O)cc3)c3ccccc3-c3ccccc32)cc1,outcome,[1],inactive
same,AC50,[2],644 nM (active)
same,AC50,[3],8.82 nM (active)
same,AC50,[4],8.83 nM (active)
same,AC50,[5],35.9 nM (active)
same,outcome,[6],inactive
same,AC50,[7],20500 nM (active)
same,outcome,[8],inactive
same,AC50,[9],23100 nM (active)
same,AC50,[10],26400 nM (active)
CCCCCCCCCCCCCCCC[N+](C)(C)C,AC50,[11],16300 nM (active)
same,outcome,SRD5A2 (gene 6716),inactive
O=CNC(N1CCN(C(NC=O)C(Cl)(Cl)Cl)CC1)C(Cl)(Cl)Cl (configuration not stated),outcome,[12],inactive
same,outcome,[13],inactive
same,outcome,[14],inactive
same,outcome,AR (gene 367),inactive
same,outcome,[15],inactive
CCC[N+](=O)[O-],AC50,[16],6060 nM (active)
c1ccc(P(c2ccccc2)c2ccccc2)cc1,outcome,[1],inactive
CC1(C)[C@H](C(=O)O[C@H](C#N)c2cccc(Oc3ccccc3)c2)[C@@H]1C=C(Br)Br,outcome,[12],inactive
same,outcome,[13],inactive
same,AC50,[17],7410 nM (active)
same,outcome,[14],inactive
same,AC50,AR (gene 367),50000 nM (active)
same,outcome,AR (gene 367),inactive
same,AC50,[3],1620 nM (active)
same,AC50,[4],1620 nM (active)
same,AC50,[5],2530 nM (active)
same,AC50,[6],418 nM (active)
same,AC50,[7],387 nM (active)
same,AC50,[8],1500 nM (active)
same,AC50,[9],642 nM (active)
same,AC50,[10],639 nM (active)
CNC(=O)Oc1cc(C)c(SC)c(C)c1,outcome,[15],inactive
CCCCOP(=O)(O)OCCCC,outcome,[2],inactive
CC(C)c1ccc(O)cc1,outcome,[11],inactive
same,outcome,SRD5A2 (gene 6716),inactive
O=C(NCNC(=O)NC1C(=O)NC(=O)N1CO)NC1C(=O)NC(=O)N1CO (configuration not stated),outcome,[12],inactive
same,outcome,[13],inactive
same,outcome,[14],inactive
same,outcome,AR (gene 367),inactive
same,AC50,[15],50000 nM (active)
c1cc(OCC2CO2)ccc1Cc1ccc(OCC2CO2)cc1 (configuration not stated),outcome,[1],inactive
same,outcome,[2],inactive
CC(C)(c1cc(Cl)c(O)c(Cl)c1)c1cc(Cl)c(O)c(Cl)c1,AC50,[18],3450 nM (active)
same,outcome,[17],inactive
c1ccc2c(c1)CCCC2,outcome,[12],inactive
same,outcome,[13],inactive
same,outcome,[14],inactive
same,outcome,AR (gene 367),inactive
c1ccc(Nc2ccc3ccccc3c2)cc1,AC50,[17],13000 nM (active)
CC=Cc1ccc2c(c1)OCO2,AC50,[16],5420 nM (active)
O=C1C=CC(=O)C=C1,AC50,[17],13900 nM (active)
CC(=O)c1cc2c(cc1C)C(C)(C)C(C)CC2(C)C (configuration not stated),outcome,[11],inactive
same,outcome,SRD5A2 (gene 6716),inactive
O=[N+]([O-])c1cc(C(F)(F)F)c(Cl)c([N+](=O)[O-])c1Cl,outcome,[1],inactive
same,outcome,[2],inactive
O=C(O)c1cc[c]([Hg][Cl])cc1,outcome,[1],inactive
same,outcome,[2],inactive
O=C1C(Cl)=C(Cl)C(=O)C(Cl)=C1Cl,outcome,[1],inactive
same,outcome,[2],inactive
C=COCCCl,outcome,[15],inactive
